Compounds with a hit are over-represented: about 6.3% of the library has one in this group of screens.
S2 tox: Viability Counterscreen for Primary qHTS for Inhibitors of ATXN expression; Potency, µM (series often up to 56.7 µM), hits mostly cytotoxic; S2 cells (HEK-293 line with an ATXN2-luciferase reporter) viability, CellTiter-Fluor protease fluorescence, 24 h; 0.49% of 400,000 active; also: nearly all actives have a fitted effect of over 40% in size
VP16 counter: VP16 counterscreen qHTS for inhibitors of ROR gamma transcriptional activity | AID 2546, 2010 | Potency, µM (top dose mostly 53.6 µM), for the others: at the highest dose activity, negative = inhibition, most hits filed as inhibitors | Drosophila S2 Gal4-VP16 UAS-luciferase, luminescence, 20 h | 3.5% of 310,000 active;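 also: Gal4-VP16 expression switched on by copper sulfate through the metallothionein promoter; % is scaled to controls: 0 for no effect and ±100 for the full control effect; nearly all actives have a fitted effect of over 50% in size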
HepG2 viability: qHTS for Inhibitors of TGF-b: Cytotox Counterscreen; HepG2 CAGA-GFP viability, ATP luminescence, 18 h; Potency, µM (top dose mostly 46.1 µM), for inactives: at the top dose activity change, negative = cytotoxicity, most hits filed as cytotoxic; 0.76% of 410,000 active; AID 588856, 2011
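CellTiter-Glo luminescence gave cytotoxicity after 18 hours at 37 degrees C. The cells were HepG2 CAGA-GFP in 1% FBS DMEM, stimulated with 500 pg/mL TGF-beta after compound addition. %Activity was normalised to no-cell wells (complete cell-killing) and DMSO (no toxicity), and curves were fitted and classified.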
TGFb SMAD3 inh: qHTS for Inhibitors of TGF-b; HepG2 CAGA-GFP TGF-b/SMAD3 reporter, GFP fluorescence, 18 h; TGF-beta stimulated, 500 pg/mL final; Potency, µM (highest dose often 46.1 µM), inactives show top-dose activity, negative = inhibition, most hits filed as inhibitors; 1.2% of 410,000 active; AID 588855, 2011; also: % is scaled to controls: 0 for no effect and ±100 for the full control effect; nearly all actives have a fitted effect of over 65% in size
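Per well, imaged GFP fluorescence of HEPG2 CAGA-GFP cells gives the signal; cells get compound, then TGF-beta (500 pg/mL final), 18 h at 37 degrees C; %Activity versus -TGF-beta and +DMSO controls.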
RORgamma inh: qHTS for inhibitors of ROR gamma transcriptional activity | Nuclear receptor ROR-gamma (Mus musculus), P51450 | Drosophila S2 Gal4-RORgamma UAS-luciferase reporter, 20 h | Potency, µM (doses to about 53.6 µM), for inactives: top-dose activity change, negative = inhibition, hits mostly inhibitors | 5.4% of 310,000 active | AID 2551, 2010; also: % is scaled to controls: 0 for no effect and ±100 for the full control effect; nearly all actives have a fitted effect of over 60% in size
Target sequence (P51450 whole entry, looked up, the tested form may be a part): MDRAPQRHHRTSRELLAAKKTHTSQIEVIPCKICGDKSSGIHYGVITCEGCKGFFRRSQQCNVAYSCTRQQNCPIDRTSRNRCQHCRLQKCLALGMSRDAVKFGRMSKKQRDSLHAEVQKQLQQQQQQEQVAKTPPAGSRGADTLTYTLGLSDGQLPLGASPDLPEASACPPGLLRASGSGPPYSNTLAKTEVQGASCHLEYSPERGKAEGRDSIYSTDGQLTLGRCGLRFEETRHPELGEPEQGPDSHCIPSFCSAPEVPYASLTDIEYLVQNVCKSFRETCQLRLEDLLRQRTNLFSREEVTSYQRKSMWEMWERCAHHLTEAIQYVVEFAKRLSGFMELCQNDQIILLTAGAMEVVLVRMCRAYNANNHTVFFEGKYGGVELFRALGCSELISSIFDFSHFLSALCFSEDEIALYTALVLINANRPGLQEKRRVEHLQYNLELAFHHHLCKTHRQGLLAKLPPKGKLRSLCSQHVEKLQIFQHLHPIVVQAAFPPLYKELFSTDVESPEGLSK
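Using a luciferase readout, inhibitors were identified by reduced reporter activity in Drosophila cells coexpressing a copper-inducible Gal4–ROR gamma fusion and UAS-driven Photinus luciferase, incubated 20 hr after 700 uM copper sulfate.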
ATXN2 expr inh: Primary qHTS for Inhibitors of ATXN expression; HEK-293 ATXN2-luciferase reporter, luminescence, 24 h; Potency, µM (series often up to 57 µM), without a hit: at the highest dose activity change, negative = inhibition, hits mostly inhibitors; 0.72% of 360,000 active; AID 1745845, 2022; also: % is scaled to controls: 0 for no effect and ±100 for the full control effect; nearly all actives have a fitted effect of over 55% in size
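ATXN2-luciferase reporter cells (luciferase flanked by upstream and downstream ATXN2 gene portions) were treated 24 h at 37 °C with compounds at up to 57 uM. SteadyGlo luminescence gave expression; GF-AFC fluorescence gave viability.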
* hit, by the source's call; i = inactive; u = inconclusive; x = no result given; [ ] = dose if it differs, or a comment. Calls follow the shape of the dose curve; as a rule, active = well fitted curve in the direction sought with a large enough effect; inconclusive = small, poorly fitted or top-dose-only effect, or another doubt; inactive = no such curve, though single readings can be large; an effect the other way counts as inactive or inconclusive. Potency is read from the fitted curve at half-maximal effect.

SMILES	S2 tox	VP16 counter	HepG2 viability	TGFb SMAD3 inh	RORgamma inh	ATXN2 expr inh
CCOc1ccc(C2C(=O)N(C3CCCCC3)CC(=O)N2CCc2ccccc2)cc1OC (stereo not drawn)	x	x	-21%	7%	x	x
COc1ccc2[nH]c(C)c(CCN(Cc3cccs3)C(=S)Nc3ccc(F)cc3)c2c1	u	-27%	-41%	u	-35%	u
c1csc(CSc2nc3ccccc3s2)c1	i	-5%	-39%	-11%	u	91%
O=C(O)CCCCCN1C(=O)CSC1=S	i	-16%	-1%	-8%	5µM*	3%
C=CCNC(=S)N/N=C/c1ccc(C)c([N+](=O)[O-])c1	i	4.5µM*	3%	-19%	1.1µM*	-12%
CC(CCc1ccccc1)NC(=S)NC(=O)c1ccco1 (stereo not drawn)	i	-70%	-12%	-2%	11µM*	-13%
COc1cccc(/C=N\NC(=O)c2ccc(Cn3cc(Br)c([N+](=O)[O-])n3)o2)c1O	i	0.28µM*	-7%	u	3%	u
O=[N+]([O-])c1ccc(Sc2nnnn2-c2ccccc2)nc1	u	u	-94%	16µM*	3.5µM*	u
Cc1ccccc1N=Cc1cc2c(cc1[N+](=O)[O-])OCO2	i	6%	-18%	9%	-6%	1%
CC(C)(C)NC(=S)Nc1ccc(Br)cc1	i	-84%	-1%	-20%	2µM*	15%
Cc1ccc(Cn2cc(/C=C(/C#N)C(=O)Nc3cccc(Cl)c3)c3ccccc32)cc1	i	x	-27%	u	x	-13%
Cc1cc2nc(-c3ccc(Cl)cc3)c(CC(C)(C)C)n2c(C)c1Br	i	x	-21%	-24%	x	7%
O=C(NC(=S)Nc1cnc2ccccc2c1)c1ccccc1	i	u	-62%	-23%	5.6µM*	28%
COc1ccc(-c2ccc(C(=O)NCc3ccc(N4CCN(C)CC4)cc3)c3occc23)c(C)c1	25µM*	x	11µM*	u	x	u
COc1ccc2oc(=O)c(C(=O)Nc3cccc(C(=O)O)c3)cc2c1	i	x	-1%	36%	x	0.89µM*
CN1C(=O)c2ccccc2Sc2ccc(NC(=O)NCc3ccccc3Br)cc21	x	x	-49%	u	x	x
ON=C1c2ccccc2-c2ccc(Br)cc21	i	x	-11%	-20%	x	2%
CN1CCC(COc2cnc(-c3cccc(Cn4nc(-c5cccc(C#N)c5)ccc4=O)c3)nc2)CC1	x	x	x	x	x	-24%
COc1cccc(-n2cc(-c3ccc(F)cc3)[nH]c2=S)c1	i	u	-3%	13%	1.3µM*	44%
CC1CCCCN1CCCNC(=O)c1sc2ncccc2c1-n1cccc1 (stereo not drawn)	i	x	4%	29%	x	11%
COc1cc(N/N=C/c2ccc(N(C)C)cc2)ncn1	i	u	-7%	-25%	u	x
COc1ccc(Cn2c(=O)c3oc4ccccc4c3n(Cc3ccc(F)cc3)c2=O)cc1	x	x	-4%	8%	x	x
N#Cc1cc2c([nH]c1=S)CCCCCC2	i	16µM*	-8%	-19%	7.1µM*	0%
COc1ccc(C(=O)NCC(=O)OCC(=O)c2c(C)[nH]c3ccccc23)cc1OC	i	x	-29%	-11%	x	-5%
O=C(CCCn1c(=S)[nH]c2ccc(Br)cc2c1=O)N1CCN(c2ccccn2)CC1	i	u	-13%	8%	7.1µM*	-30%
SMILES	S2 tox	VP16 counter	HepG2 viability	TGFb SMAD3 inh	RORgamma inh	ATXN2 expr inh
NC1=CC(=O)c2cccc3cccc1c23	x	22µM*	x	x	11µM*	x
COc1cccc(CN2CCCC(c3nc(-c4ccncc4)ncc3-c3ccccc3C)C2)c1O (stereo not drawn)	i	x	x	x	x	x
S=c1[nH]nc(COc2ccccc2)n1/N=C/c1cccc(Cl)c1Cl	i	u	-35%	-26%	u	x
COc1ccc(Cn2c(C)ccc2C)cc1	i	14%	0%	0%	8%	0%
Cc1ccc(CN(C(=O)Nc2cccc(Cl)c2)c2ccccn2)cc1	i	x	-30%	u	x	12%
COc1ccc(OC)c(CN2C[C@H](Sc3ccc(F)cc3)C[C@H]2C(=O)N(C)C)c1	i	x	x	x	x	x
Cn1cc(Cl)c(C(=O)Nc2nccs2)n1	i	4%	-13%	12%	10%	19%
Cc1ccc(S(=O)(=O)CCC(=O)c2ccc(O)cc2O)cc1	i	u	11µM*	11µM*	14µM*	22%
O=C(N/N=C/c1cc(Cl)cc(Cl)c1O)c1ccncc1	i	u	-54%	u	3.2µM*	x
O=C1/C(=C/c2cccnc2)SC(=S)N1CC1CCCO1 (stereo not drawn)	i	6%	-26%	-9%	10µM*	-5%
CCNC(=S)/N=C(/Nc1ccc(OC)cc1)Nc1nc(C)cc(C)n1	i	u	11%	-4%	1.8µM*	5%
c1ccc2c(C(c3nnnn3-c3ccc4c(c3)OCCO4)N3CCCCC3)ccnc2c1 (stereo not drawn)	i	x	x	x	x	-9%
CCN(CC)S(=O)(=O)c1cc(NC(=O)C2CCN(c3ncnc4sc(C)c(C)c34)CC2)ccc1Cl	u	x	-17%	u	x	11µM*
CC(C)OCCCNC(=S)NNC(=O)c1ccc(Cl)c(Cl)c1	i	u	-18%	-21%	14µM*	11%
CC(NN)c1ccccc1 (stereo not drawn)	i	x	x	x	x	6%[25.6 µM]
Cc1ccc(C(=O)NC(=S)N2CCN(c3cc(C)ccc3C)CC2)cc1	u	1µM*	-35%	u	1µM*	u
CN(C)CCN(C)C1CN(C2CCCC2)S(=O)(=O)C1 (stereo not drawn)	i	x	-1%	4%	x	8%
COc1ccccc1N1C(=O)CC(Sc2nccc(C)n2)C1=O (stereo not drawn)	i	u	2%	-5%	11µM*	3%

Bioassay records: PubChem BioAssay, National Center for Advancing Translational Sciences (NCATS)
